Consider 14 compounds from PubChem BioAssay (Tox21).

A short description of experiment [1]: qHTS assay to identify small molecule antagonists of the thyroid receptor (TR) signaling pathway - cell viability counter screen (AID 743064). Also: nearly all actives have a fitted effect of over 50% in size. Also: potency is read from the fitted curve at half-maximal effect. In outline: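 GH3.TRE-Luc rat pituitary cells dosed after 4 hr plating, co-stimulated with T3 at 1 nM final, incubated 23.5 h at 37 C. Viability measured in the same wells by CellTiter-Fluor fluorescence after 30 min further at 37 C.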

Experiment [2] can be described thus: qHTS assay to identify small molecule antagonists of the thyroid receptor (TR) signaling pathway (AID 743065). Also: nearly all actives have a fitted effect of over 55% in size. Also: potency is read from the fitted curve at half-maximal effect. The method, boiled down: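 GH3.TRE-Luc rat pituitary cells (two TREs driving luciferase) were dosed with compound, then stimulated with 1 nM T3 (final) for 23.5 h at 37 C. ONE-Glo luminescence was the read-out, with CellTiter-Fluor fluorescence as the cytotoxicity counter-screen.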
On the technique in general: qHTS replaces the single test concentration by a dilution series.

Experiment [3] has as its system thyroid hormone receptor (rat, GH3 cells). Description: qHTS assay to identify small molecule agonists of the thyroid receptor (TR) signaling pathway (AID 743066; calls by dose curve).
Experiment [4] is described as follows: qHTS assay to identify small molecule antagonists of the estrogen receptor alpha (ER-alpha) signaling pathway - cell viability counter screen (AID 743074; calls by dose curve;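 also: HEK293 cells carrying ER-alpha-UAS-bla reporter stimulated with 17beta-estradiol; nearly all actives have a fitted effect of over 45% in size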).
Experiment [5] can be described thus: qHTS assay to identify small molecule antagonists of the estrogen receptor alpha (ER-alpha) signaling pathway using the BG1 cell line - cell viability counter screen (AID 743081).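 Also: compound given together with 17beta-estradiol as the ER stimulus; nearly all actives have a fitted effect of over 45% in size.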
The target of experiment [6] is Aromatase (Homo sapiens) (UniProt P11511). As to the kind of experiment: qHTS assay to identify aromatase inhibitors (AID 743083). Also: nearly all actives have a fitted effect of over 55% in size. Also: potency is read from the fitted curve at half-maximal effect.
The nature of experiment [7]: qHTS assay to identify aromatase inhibitors - cell viability counter screen (AID 743084).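 Also: cells stimulated with testosterone during compound exposure; nearly all actives have a fitted effect of over 55% in size.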
For experiment [8], the target named is Aryl hydrocarbon receptor (Homo sapiens) (UniProt P35869). As to the kind of experiment: qHTS assay to identify small molecule that activate the aryl hydrocarbon receptor (AhR) signaling pathway (AID 743085). Also: nearly all actives have a fitted effect of over 15% in size. Also: potency is read from the fitted curve at half-maximal effect.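 As to activation: HG2L7.5c1 human HepG2 liver cells with stably integrated DRE-driven firefly reporter.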 In outline: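 HepG2 cells stably carrying a 20-DRE firefly luciferase reporter (HG2L7.5c1) treated with compound for 24 hr at 37C. Luciferase read by ONE-Glo luminescence, with CellTiter-Fluor viability read first.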

In experiment [9] the target is Peroxisome proliferator-activated receptor gamma (Homo sapiens) (UniProt P37231). As to the kind of experiment: qHTS assay to identify small molecule antagonists of the peroxisome proliferator-activated receptor gamma (PPARg) signaling pathway (AID 743191; calls by dose curve; also: nearly all actives have a fitted effect of over 30% in size). In outline: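 GeneBLAzer PPARg UAS-bla HEK293H cells, 5 h post-plating, exposed to compounds 17 h at 37C. LiveBLAzer B/G FRET substrate added for 1 h at room temperature; beta-lactamase reporter read by fluorescence intensity.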

Experiment [10] can be described thus: qHTS assay to identify small molecule antagonists of the peroxisome proliferator-activated receptor gamma (PPARg) signaling pathway - cell viability counter screen (AID 743194). Also: nearly all actives have a fitted effect of over 55% in size. The method, boiled down:
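Cytotoxicity counter screen in PPARg-bla HEK293H cells, same wells as reporter assay. Compounds plus 50 nM rosiglitazone (final) for 17 h at 37 C, then viability read by CellTiter-Glo luminescence.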

Experiment [11] is described as follows: qHTS assay for small molecule agonists of the antioxidant response element (ARE) signaling pathway (AID 743202; active = well fitted activation curve with a large enough effect in the signal ratio in the repeat runs, not every such curve was filed as active; the % refers to the signal ratio; also: potency is read from the fitted curve at half-maximal effect). The method, boiled down:
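Agonist mode reporter screen: HepG2 cells with ARE-controlled beta-lactamase are incubated with test compounds for 16 h at 37 C, and beta-lactamase activity is measured as fluorescence of cleaved B/G FRET substrate.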

The nature of experiment [12]: qHTS assay for small molecule agonists of the antioxidant response element (ARE) signaling pathway - cell viability counter screen (AID 743203; calls by dose curve; also: nearly all actives have a fitted effect of over 55% in size; also: potency is read from the fitted curve at half-maximal effect). In outline: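 CellSensor ARE-bla HepG2 cells, 2,000 per well, rested 5 hrs at 37C/5% CO2, then exposed to compound in DMSO for 16 hrs; viability read as CellTiter-Glo luminescence after 30 min at room temperature, in the reporter wells.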

Experiment [13] is described as follows: qHTS assay to identify small molecule that activate the aryl hydrocarbon receptor (AhR) signaling pathway - cell viability counter screen (AID 743086). Also: nearly all actives have a fitted effect of over 45% in size. In outline:
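HepG2-AhR-luc (HG2L7.5c1) cells, 4000/well, treated 24 h at 37 C with compound; viability measured as CellTiter-Fluor fluorescence after 30 min in the same wells as the luciferase read.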

For experiment [14], the target named is Peroxisome proliferator-activated receptor gamma (Homo sapiens) (UniProt P37231). As to the kind of experiment: qHTS assay to identify small molecule agonists of the peroxisome proliferator-activated receptor gamma (PPARg) signaling pathway (AID 743094; active = well fitted activation curve with a large enough effect in the signal ratio in the repeat runs, not every such curve was filed as active; the % refers to the signal ratio; also: potency is read from the fitted curve at half-maximal effect). The method, boiled down:
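GeneBLAzer PPARg UAS-bla HEK293H cells carrying a stably integrated beta-lactamase reporter were pre-incubated 5 h at 37C, then exposed to compounds in DMSO for 17 h at 37C; LiveBLAzer B/G FRET substrate was added for 1 h at room temperature and fluorescence read.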

Experiment [15] in a line: qHTS assay for small molecule activators of the heat shock response signaling pathway - cell viability counter screen (AID 743209). Also: nearly all actives have a fitted effect of over 50% in size. In outline:
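CellSensor HSE-bla HeLa cells, plated overnight at 37 C/5% CO2, were exposed to compounds in DMSO for 5 h at 37 C. Viability was then read in the same wells by CellTiter-Glo luminescence after 30 min at room temperature.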

Experiment [16] can be described thus: qHTS assay for small molecule activators of the heat shock response signaling pathway (AID 743210; active = well fitted activation curve with a large enough effect in the signal ratio in the repeat runs, with a control signal flat, not every such curve was filed as active; the % refers to the signal ratio;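 also: HeLa cells with beta-lactamase reporter driven by heat shock elements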). The method, boiled down:
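Quantitative high-throughput format using an engineered HeLa line in which heat shock response elements drive beta-lactamase; after 5 h with compound, cells received a B/G FRET substrate and fluorescence was read.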

A short description of experiment [17]: qHTS assay to identify small molecule antagonists of the estrogen receptor alpha (ER-alpha) signaling pathway using the BG1 cell line (AID 743080; calls by dose curve;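 also: BG1 cells stimulated with 17beta-estradiol alongside compound; potency is read from the fitted curve at half-maximal effect; nearly all actives have a fitted effect of over 25% in size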). In outline: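 Luminescence from a 4×ERE-luciferase reporter in BG1-Luc-4E2 cells served as read-out. Cells, pre-cultured 5 days in stripped-serum phenol-red-free medium, were exposed to compound with 17beta-estradiol co-stimulation for 21.5 h at 37 C.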

In experiment [18] the target is Estrogen receptor (Homo sapiens) (UniProt P03372). As to the kind of experiment: qHTS assay to identify small molecule agonists of the estrogen receptor alpha (ER-alpha) signaling pathway using the BG1 cell line (AID 743079). Also: nearly all actives have a fitted effect of over 20% in size. The note with it: BG1Luc4E2 cells, ERE-luciferase agonist, 22 h; activation: at 70.3 µM (top of the series).

SMILES strings stand for the structures. Inconclusive results are not listed. Active and inactive are the calls of the source. Unless noted, calls follow the shape of the dose curve; as a rule, active = well fitted curve in the direction sought with a large enough effect in the repeat runs; inconclusive = weak or mixed curves; inactive = no such curve, though single readings can be large; an effect the other way counts as inactive or inconclusive.

Chain of Aromatase (Homo sapiens) (P11511 whole entry, looked up): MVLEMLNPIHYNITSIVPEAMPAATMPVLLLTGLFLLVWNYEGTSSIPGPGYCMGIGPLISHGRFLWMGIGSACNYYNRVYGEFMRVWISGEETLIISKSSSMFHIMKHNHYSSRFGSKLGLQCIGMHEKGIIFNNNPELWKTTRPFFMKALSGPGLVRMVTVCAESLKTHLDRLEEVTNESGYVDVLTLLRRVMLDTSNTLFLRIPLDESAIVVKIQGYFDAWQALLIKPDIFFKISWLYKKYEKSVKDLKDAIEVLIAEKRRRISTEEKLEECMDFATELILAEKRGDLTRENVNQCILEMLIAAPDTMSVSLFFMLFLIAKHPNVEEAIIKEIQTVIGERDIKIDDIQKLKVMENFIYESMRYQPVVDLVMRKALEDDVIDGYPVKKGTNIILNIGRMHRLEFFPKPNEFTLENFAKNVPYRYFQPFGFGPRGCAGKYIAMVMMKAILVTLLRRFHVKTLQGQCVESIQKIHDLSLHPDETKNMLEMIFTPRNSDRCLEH
Chain of Aryl hydrocarbon receptor (Homo sapiens) (P35869 whole entry, looked up): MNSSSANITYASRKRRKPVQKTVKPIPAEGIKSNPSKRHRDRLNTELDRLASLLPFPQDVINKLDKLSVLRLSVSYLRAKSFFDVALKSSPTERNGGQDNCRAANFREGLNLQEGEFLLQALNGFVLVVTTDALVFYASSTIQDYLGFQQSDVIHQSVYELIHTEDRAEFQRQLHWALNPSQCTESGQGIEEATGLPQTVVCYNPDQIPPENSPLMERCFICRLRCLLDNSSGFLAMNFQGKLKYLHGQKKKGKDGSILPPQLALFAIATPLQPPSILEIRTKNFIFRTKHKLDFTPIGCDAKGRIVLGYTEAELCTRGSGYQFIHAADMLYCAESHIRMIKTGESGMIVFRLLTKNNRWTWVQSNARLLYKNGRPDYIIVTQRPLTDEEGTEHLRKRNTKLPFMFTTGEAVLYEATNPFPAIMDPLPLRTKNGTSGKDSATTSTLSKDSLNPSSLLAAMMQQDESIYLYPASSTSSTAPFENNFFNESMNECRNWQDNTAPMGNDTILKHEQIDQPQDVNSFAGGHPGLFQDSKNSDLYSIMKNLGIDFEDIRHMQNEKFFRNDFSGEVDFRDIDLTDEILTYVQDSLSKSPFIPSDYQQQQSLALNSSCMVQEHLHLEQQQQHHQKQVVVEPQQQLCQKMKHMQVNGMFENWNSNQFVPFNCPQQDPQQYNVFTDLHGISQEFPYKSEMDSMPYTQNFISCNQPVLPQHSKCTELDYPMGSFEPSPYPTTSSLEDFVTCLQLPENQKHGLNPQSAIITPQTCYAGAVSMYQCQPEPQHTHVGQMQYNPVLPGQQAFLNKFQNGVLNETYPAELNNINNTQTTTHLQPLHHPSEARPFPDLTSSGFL
Chain of Peroxisome proliferator-activated receptor gamma (Homo sapiens) (P37231 whole entry, looked up): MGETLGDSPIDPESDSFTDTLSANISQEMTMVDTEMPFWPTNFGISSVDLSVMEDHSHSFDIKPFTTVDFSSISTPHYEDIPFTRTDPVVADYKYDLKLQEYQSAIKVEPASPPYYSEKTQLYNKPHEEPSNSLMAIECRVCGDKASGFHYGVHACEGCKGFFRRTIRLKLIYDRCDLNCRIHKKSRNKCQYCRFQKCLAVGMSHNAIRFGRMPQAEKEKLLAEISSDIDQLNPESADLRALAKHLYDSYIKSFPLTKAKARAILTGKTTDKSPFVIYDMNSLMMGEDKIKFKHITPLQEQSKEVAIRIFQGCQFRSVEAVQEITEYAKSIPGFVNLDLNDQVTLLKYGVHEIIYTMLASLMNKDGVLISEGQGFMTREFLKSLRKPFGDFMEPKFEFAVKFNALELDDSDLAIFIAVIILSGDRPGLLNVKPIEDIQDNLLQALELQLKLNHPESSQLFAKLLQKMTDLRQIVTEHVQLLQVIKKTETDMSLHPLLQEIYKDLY
Chain of Estrogen receptor (Homo sapiens) (P03372 whole entry, looked up): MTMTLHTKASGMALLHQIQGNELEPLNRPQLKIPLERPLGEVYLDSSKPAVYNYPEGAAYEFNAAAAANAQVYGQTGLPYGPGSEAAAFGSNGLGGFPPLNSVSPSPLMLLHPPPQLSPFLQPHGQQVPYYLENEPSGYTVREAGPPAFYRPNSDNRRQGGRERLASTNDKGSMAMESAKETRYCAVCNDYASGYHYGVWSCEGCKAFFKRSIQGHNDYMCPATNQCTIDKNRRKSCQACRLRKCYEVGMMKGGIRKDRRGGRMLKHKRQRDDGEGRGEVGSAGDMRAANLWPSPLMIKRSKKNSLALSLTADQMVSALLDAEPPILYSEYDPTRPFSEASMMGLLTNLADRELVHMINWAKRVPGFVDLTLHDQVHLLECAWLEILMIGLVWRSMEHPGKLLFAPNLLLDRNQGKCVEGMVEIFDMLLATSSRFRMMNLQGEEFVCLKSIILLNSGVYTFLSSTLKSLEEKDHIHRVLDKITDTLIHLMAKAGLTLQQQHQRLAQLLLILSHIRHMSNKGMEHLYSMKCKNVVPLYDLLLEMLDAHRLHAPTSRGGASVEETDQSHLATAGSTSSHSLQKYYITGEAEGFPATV

On to `c1csc(SSc2cccs2)c1`, for which the Potency entry in experiment [1], in experiment [2], in experiment [4], in experiment [5], in experiment [6] and in [7] was “inactive” throughout. For the same compound, the Potency entry in experiment [8], in [9], in [10], in [11] and in experiment [12] was “inactive” in each case. Also, the outcome in experiment [3] was inactive.
Regarding `O=C1NCCN1CCO`, the Potency result in experiment [1], in experiment [2], in [4], in [5], in experiment [6] and in [13] was “inactive” in each case. Besides, the Potency entry in experiment [14], in [9], in experiment [10], in experiment [11], in experiment [12] and in experiment [15] was “inactive” throughout. In addition, in experiment [16], the Potency result was “inactive”. Also, in [3], the result was inactive.
With `NC1[C@H]2CN(c3nc4c(cc3F)c(=O)c(C(=O)O)cn4-c3ccc(F)cc3F)C[C@@H]12` (stereo not given in full), the Potency in experiment [1] is 26.6 µM (active); in experiment [2], 9.44 µM (active); in experiment [17] it was 13.3 µM (active); in experiment [6] it was 0.473 µM (active); in experiment [14], 23.9 µM (active); in experiment [11] it was 8.41 µM (active). Further, in experiment [3], the call was inactive. Moreover, the Potency result in [4], in experiment [5], in experiment [7], in experiment [8], in [10] and in experiment [12] was “inactive” in each case. The Potency entry in experiment [15] and in experiment [16] was “inactive” in each case.
As to `CCOC(=O)c1ccccc1C(=C1C=C(Br)C(=O)C(Br)=C1)c1cc(Br)c(O)c(Br)c1`, the Potency was 45.7 µM (active) in [1] and 18.2 µM (active) in experiment [2]. Also, in experiment [3], the compound was classed as inactive. Further, the Potency entry in experiment [18], in experiment [5], in [6], in experiment [7], in [8] and in experiment [13] was “inactive” throughout. Besides, the Potency entry in [12] is “inactive”.
`CO/N=C(/C(=O)N[C@@H]1C(=O)N2C(C(=O)O)=C(COC(N)=O)CS[C@H]12)c1ccco1`: the Potency result in experiment [1], in [2], in experiment [4], in experiment [5], in experiment [6] and in experiment [7] was “inactive” in each case. The Potency result in experiment [8], in experiment [13], in [14], in experiment [10], in experiment [12] and in experiment [15] was “inactive” in each case. Also, the result in experiment [3] was inactive.
In the case of `CC1(C)O[C@@H]2C[C@H]3[C@@H]4C[C@H](F)C5=CC(=O)C=C[C@]5(C)[C@H]4[C@@H](O)C[C@]3(C)[C@]2(C(=O)CO)O1`, the Potency entry in experiment [1], in experiment [2], in experiment [4], in experiment [18], in [5] and in experiment [6] was “inactive” in each case. The Potency entry in experiment [7], in experiment [8], in [13], in [14], in experiment [10] and in [11] was “inactive” throughout. The Potency entry in [12], in [15] and in experiment [16] was “inactive” in each case. For the same compound, the compound was classed as inactive in experiment [3].
Take `CC1=C(CC=O)C(C)(C)CCC1`: the Potency result in experiment [1], in [2], in experiment [4], in experiment [5], in experiment [6] and in [7] was “inactive” throughout. Moreover, the Potency entry in experiment [8], in experiment [13], in experiment [14], in [10], in experiment [11] and in experiment [15] was “inactive” throughout. In addition, the call in experiment [3] was inactive.
In the case of `O=C(Nc1cccc2c(=O)cc(-c3nn[nH]n3)oc12)c1ccc(OCCCCc2ccccc2)cc1`, the Potency result in experiment [1], in experiment [2], in experiment [4], in [5], in experiment [6] and in [7] was “inactive” in each case. In addition, the Potency entry in [8], in [13], in [14], in [10], in experiment [15] and in experiment [16] was “inactive” in each case. Besides, the compound was called inactive in experiment [3]. Also, in experiment [12], the Potency is 29.8 µM (active).
As to `CC1CC(C)C(=O)C1=O` (stereo not given), the Potency result in [1], in [2], in experiment [4], in experiment [5], in experiment [6] and in experiment [7] was “inactive” each time. Besides, the Potency entry in [8], in experiment [13], in experiment [14], in experiment [9], in [10] and in experiment [11] was “inactive” in each case. The Potency entry in [12], in experiment [15] and in experiment [16] was “inactive” in each case. Further, the compound was classed as inactive in [3].
`O=c1cc(-c2ccccc2)oc2cc(O)cc(O)c12`: the Potency in [1] was 54.5 µM (active); in [2] it was 54.5 µM (active); in experiment [8], 12.2 µM (active). Also, the outcome in [3] was inactive. In addition, the Potency entry in [4], in experiment [5], in experiment [10] and in experiment [12] was “inactive” throughout.
`CC(C)C=O`: the Potency result in experiment [1], in experiment [2], in experiment [4], in [5], in [6] and in experiment [7] was “inactive” each time. Also, the Potency entry in experiment [8], in [13], in experiment [10], in experiment [11], in [12] and in [15] was “inactive” throughout. In addition, the outcome in experiment [3] was inactive.
Consider `NNC(=O)CP(=O)(c1ccccc1)c1ccccc1`, for which the Potency entry in experiment [1], in experiment [2], in experiment [4], in experiment [5], in [13] and in experiment [10] was “inactive” in each case. In addition, the Potency entry in [11], in experiment [12], in experiment [15] and in experiment [16] was “inactive” each time. Further, the outcome in experiment [3] was inactive.
Consider `CC(=O)Nc1ccc(C)cc1C`, for which the Potency result in [1], in [2], in [4], in [5], in experiment [6] and in experiment [7] was “inactive” in each case. In addition, the Potency result in experiment [8], in experiment [13], in experiment [14], in experiment [9], in experiment [10] and in experiment [11] was “inactive” each time. Moreover, the Potency entry in experiment [12], in experiment [15] and in experiment [16] was “inactive” in each case. Moreover, the call in experiment [3] was inactive.
On to `CC1(C)[C@@H](OC(=O)CCC(=O)O)CC[C@]2(C)[C@H]3C(=O)C=C4[C@@H]5C[C@@](C)(C(=O)O)CC[C@]5(C)CC[C@@]4(C)[C@]3(C)CC[C@@H]12`, for which the Potency entry in experiment [1], in experiment [2], in experiment [4], in experiment [5], in experiment [6] and in experiment [7] was “inactive” in each case. Also, the Potency result in experiment [8], in [13], in experiment [14], in [10], in experiment [12] and in experiment [16] was “inactive” in each case. The compound was called inactive in experiment [3]. The Potency in experiment [11] was 26.6 µM (active).
